Common to all, as to assay: NCI-60 one-dose screen, 48 h (100 = growth as untreated, 0 = no growth, -100 = all killed)
Common to all, as to conditions: 10 µM unless noted

The test system of assay [1] is HCT-15 colon.
The test system of assay [2] is HT29 colon.
For assay [3], the system named is SNB-19 CNS.
Assay [4] relates to U251 CNS.
Assay [5] deals with PC-3 prostate.
In assay [6] the test system is SK-MEL-5 melanoma.
Assay [7] relates to UACC-62 melanoma.
Assay [8] deals with LOX IMVI melanoma.
Assay [9] concerns SK-MEL-28 melanoma.
The subject of assay [10] is SK-MEL-2 melanoma.
In assay [11] the test system is EKVX NSCLC.
Assay [12] concerns SN12C renal.
Assay [13] has as its system UO-31 renal.
In assay [14] the test system is TK-10 renal.
Assay [15] has as its system ACHN renal.
Assay [16] deals with CAKI-1 renal.
Assay [17] deals with A498 renal.
The subject of assay [18] is CCRF-CEM leukemia.
Assay [19] relates to MOLT-4 leukemia.

The panel holds about 83,000 compounds, 20% with a hit somewhere; the sample as a whole holds those more often.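 Percent growth is the endpoint: 0 to 100 indicates growth inhibition (40 means 60% inhibition), 0 means no net growth, and negative values indicate cell death.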 A number with no mark means an inactive call. Activity calls are given as the source filed them. Rule for the calls: active = growth percent below 10; inactive = the rest.

Take `CC12CCCC(CC(=O)c3[nH]c4ccccc4c31)C2` (stereo not drawn): the growth is 26.6% in assay [1]; 13.2% in [2]; 27.9% in assay [3]; 24.9% in assay [4]; 22.5% in [5]; 6.25% (active) in assay [6]. The growth in [7] was 37.4%; in [8], 36.2%; in [9] it was 53%; in assay [10] it was 30%; in assay [11], 42.1%; in assay [12], 51.8%. The growth is 51.4% in assay [13]; 75.4% in assay [14]; 52.6% in assay [15]; 41.7% in assay [16]; -6.37% (active) in assay [17]; 16.6% in assay [18]. Besides, the growth in assay [19] is 29.5%.
For the compound `O=[N+]([O-])c1cccc(-c2nc3sccn3c2-c2ccnc(NCCCNS(=O)(=O)c3ccc(C(F)(F)F)cc3)n2)c1`, the growth was 17.6% in assay [1]; 36.8% in assay [2]; 69% in assay [3]; 60.9% in assay [4]; 12% in assay [5]; -45.5% (active) in assay [6]. Moreover, the growth in assay [7] is -13.2% (active); in [8], 17.6%; in assay [9], 49.8%; in [10], 25.3%; in assay [11] it was 38.1%; in [12], 35.4%. For the same compound, the growth in assay [13] was 12.5%; in assay [14], 73.6%; in assay [15], 22.6%; in [16], 21.1%; in assay [17], 25%; in assay [18] it was 14.5%. Besides, in assay [19], the growth was 7.2% (active).
Take `CC(C)(C)n1cc(-c2ccnc(NCCCNS(=O)(=O)c3cccc(F)c3)c2)c(-c2cccc(O)c2)n1`: the growth in assay [1] was -7.15% (active); in assay [2], 12.6%; in [3], 75.7%; in assay [4] it was 49.9%; in assay [5], 32.9%; in assay [6], 26.1%. The growth in assay [7] is 64.5%; in [8], -71.1% (active); in assay [9] it was 47.2%; in assay [10], 61%; in assay [11], 51.5%; in assay [12], 59.7%. In addition, the growth in assay [13] was 57.8%; in [14], 97.9%; in assay [15], 51.7%; in assay [16], 56.2%; in assay [17], 51.9%; in [18] it was 39.6%. Besides, the growth in assay [19] was 33.4%.
Regarding `CC(C)(C)n1cc(-c2ccnc(NCCCNS(=O)(=O)c3ccc(F)cc3)c2)c(-c2cccc(O)c2)n1`, the growth in [1] was 0.588% (active); in assay [2], 13.9%; in [3], 71.3%; in [4] it was 50.5%; in [5], 27.5%; in [6], 13.3%. Moreover, the growth was 59.8% in assay [7]; -51.5% (active) in assay [8]; 39.2% in [9]; 52.2% in assay [10]; 49.8% in [11]; 53.4% in [12]. Also, the growth in assay [13] was 59.4%; in [14], 97.6%; in assay [15], 38.2%; in [16], 55%; in [17], 59%; in [18], 35.7%. Also, in [19], the growth was 34.2%.
Regarding `CCN(CC)CCC(CNc1ccnc2cc(Cl)ccc12)c1ccccc1` (stereo not drawn), the growth in assay [1] was 34.1%; in assay [2], 7.02% (active); in [3] it was 92.5%; in [4] it was 50.7%; in assay [5], 56.5%; in assay [6], -75.2% (active). The growth is 57.6% in assay [7]; 39% in assay [8]; -99.9% (active) in assay [9]; 56.2% in assay [10]; 90% in assay [11]; 75.8% in [12]. Also, the growth in [13] is 15.2%; in assay [14] it was 55.9%; in assay [15], 35.3%; in assay [16], 43.4%; in assay [17], 42.3%; in assay [18], 58.6%. In [19], the growth is 50.7%.
Turning to `c1cc(C2=N[C@@H]3c4ccccc4C[C@@H]3O2)nc(C2=N[C@@H]3c4ccccc4C[C@@H]3O2)c1`, the growth was 94.7% in assay [1]; 105% in assay [2]; 97.7% in [3]; 101% in assay [4]; 98.3% in assay [5]; 102% in assay [6]. In addition, the growth in assay [7] is 102%; in assay [8], 97%; in [9], 108%; in assay [10] it was 103%; in assay [11], 89.4%; in [12], 97%. In addition, the growth in [13] is 94.6%; in assay [14], 101%; in [15] it was 102%; in [16] it was 92.4%; in assay [17] it was 102%; in [18], 102%. For the same compound, in [19], the growth was 106%.
Regarding `FC(F)(F)c1ccccc1-c1cn2c(ccc3ccccc32)n1`, the growth in [1] was 55.4%; in assay [2] it was 42.2%; in assay [3] it was 83%; in assay [4], 88.5%; in assay [5], 79.4%; in assay [6] it was 80.7%. Further, the growth was 55.4% in [7]; 74.5% in [8]; 81.8% in assay [9]; 51.8% in assay [10]; 88.5% in assay [11]; 88.3% in [12]. For the same compound, the growth is 61.1% in assay [13]; 125% in assay [14]; 82.3% in assay [15]; 58.7% in [16]; 81.6% in assay [17]; 78.6% in assay [18]. Moreover, the growth in assay [19] is 107%.

The values are drawn from PubChem BioAssay (NCI).
